Results on 5 molecules are retold here after PubChem BioAssay.

Calls of active or inactive are those of the source.

Assay [1] deals with Plasmodium falciparum Sir2 (PF13_0152, Sir2A). Kind of assay: Plasmodium falciparum Sir2A binding compounds – biochemical, small-molecule microarray, 635 nm fluorescence, primary screen (AID 1098).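 Also: score merges spot fluorescence intensity with its signal-to-noise ratio.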 Particulars: fluorescence 635 nm, higher = more signal.
Assay [2] in a line: probe aDKK1 binding to arrayed compounds – biochemical, biotinylated probe, 635/667 nm fluorescence, primary screen (AID 1099).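 Also: score merges 667nm spot fluorescence with signal to noise across triplicate slides.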 Particulars: small-molecule microarray, higher = more signal.
The nature of assay [3]: probe aCHRDL2 binding to arrayed compounds – biochemical, biotinylated probe, 635/667 nm fluorescence, primary screen (AID 1100). As to conditions: small-molecule microarray, higher = more signal.
Assay [4] is described as follows: change in splice reporter luminescence, either direction, cell-based, HEK293, spliceosome inhibition project, primary screen (AID 1101).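 Also: HEK293 cells carrying a splicing-competent luciferase reporter gene; test concentration not given here.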 As to conditions: HEK293 splicing luciferase reporter, 24 h, higher = more signal, called active from +8 up or from −8 down. In general terms: In a reporter assay the amount or activity of a reporter protein is the signal.
Assay [5] addresses Fibroblast growth factor 10 (Homo sapiens) (UniProt O15520). Kind of assay: compounds binding fibroblast growth factor 10 – biochemical, small-molecule microarray, 635 nm fluorescence, primary screen (AID 1102). As to conditions: FGF10 binding, fluorescence 635 nm, higher = more signal.
Assay [6] concerns glycogen synthase kinase-3 (GSK3A per assay name; protocol says GSK3B). The assay can be described thus: compounds binding glycogen synthase kinase-3 – biochemical, small-molecule microarray, 635 nm fluorescence, GSK3A, primary screen (AID 1103). Also: the record names both GSK3A and GSK3B. As to conditions: fluorescence 635 nm, higher = more signal.
Assay [7] addresses Epidermal growth factor receptor (Homo sapiens) (UniProt P00533). Kind of assay: compounds binding epidermal growth factor receptor – biochemical, small-molecule microarray, 635 nm fluorescence, primary screen (AID 1104).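 Also: score merges 667 nm emission intensity with spot signal to noise over triplicate slides.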 Particulars: EGFR binding, higher = more signal.
Assay [8] concerns the target Follistatin-related protein 3 (Homo sapiens) (UniProt O95633). The assay can be described thus: compounds binding follistatin-related protein 3 – biochemical, small-molecule microarray, 635 nm fluorescence, primary screen (AID 1105).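 Also: score merges emission near 667 nm and signal to noise per printed spot across three slides.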 Particulars: FSTL3 binding, higher = more signal.
The target of assay [9] is Dickkopf-related protein 1 (Homo sapiens) (UniProt O94907). Kind of assay: small molecules binding DKK1 protein – biochemical, small-molecule microarray, 635 nm fluorescence scan, primary screen (AID 1106).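 Also: score merges emission near 667 nm with signal to noise over three replicate slides.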 Particulars: higher = more signal.
Assay [10] concerns Inhibin beta A chain (activin A). The assay can be described thus: small molecules binding activin A – biochemical, small-molecule microarray, 635 nm fluorescence scan, primary screen (AID 1107).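 Also: mouse activin A protein probed at 4.33 µg/mL on printed slides; score merges bound-protein fluorescence near 667 nm with spot signal-to-noise.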 As to conditions: INHBA, higher = more signal.
Assay [11] deals with Human papillomavirus type 1a protein E7 (residues 44-93). The assay can be described thus: small molecules binding HPV E7 44-93 – biochemical, small-molecule microarray, residues 44-93, 635 nm fluorescence, primary screen (AID 1108).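 Also: E7 fragment applied at 1 µg/mL in TBST for 1 h at 4 C; score combines spot fluorescence with its signal to noise ratio.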 As to conditions: fluorescence 635 nm, higher = more signal.
Assay [12] can be described thus: hepatitis C replication reporter changes, two-sided – Huh7 cells, luciferase reporter, HCV replication inhibitor project, primary screen (AID 1109).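 Also: huh7 hepatoma cells harbouring a luciferase neomycin HCV replicon reporter; luciferase luminescence as measure of HCV replicon replication; test concentration not given here.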 As to conditions: Huh7 HCV replicon luciferase reporter, 48 h; higher = more signal.
For assay [13], the target named is Left-right determination factor 2 (Homo sapiens) (UniProt O00292). The assay can be described thus: small molecules binding LEFTY2 protein – biochemical, small-molecule microarray, 635 nm fluorescence scan, primary screen (AID 1110). Particulars: higher = more signal.
Assay [14] has as its target Calmodulin-1 (Homo sapiens) (UniProt P0DP23). The assay can be described thus: small molecules binding calmodulin-1 with EGTA – biochemical, small-molecule microarray, Cy5-labelled CALM1, profiling panel (AID 1111).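 Also: labelled calmodulin applied in Tris saline Tween buffer holding calcium plus EGTA and DTT.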 Particulars: Cy5-CALM1 binding fluorescence, higher = more signal.
The target is the same in assay [15]. The assay can be described thus: small molecules binding Ca-loaded calmodulin-1 – biochemical, small-molecule microarray, Cy5-labelled CALM1, plus calcium, artefact control for SMM control-protein annotation, profiling panel (AID 1112).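 Also: score merges spot fluorescence with signal to noise from triplicate slides.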 As to conditions: Cy5-CALM1 binding fluorescence, higher = more signal.
Assay [16] can be described thus: probe aWnt5a binding to arrayed compounds – biochemical, biotinylated probe, 635/667 nm fluorescence, primary screen (AID 1113).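 Also: score merges 667 nm fluorescence intensity with signal-to-noise per printed feature.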 Particulars: small-molecule microarray, higher = more signal.
The nature of assay [17]: probe aShh binding to arrayed compounds – biochemical, biotinylated probe, 635/667 nm fluorescence, primary screen (AID 1114).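 Also: probe is biotin-labelled aShh protein from a stem cell growth factor screen; measures binding of labelled protein to compounds printed on the slide; score merges feature fluorescence at 667 nm with signal-to-noise.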 As to conditions: small-molecule microarray, higher = more signal.
Assay [18] is described as follows: probe aNog binding to arrayed compounds – biochemical, biotinylated probe, 635/667 nm fluorescence, primary screen (AID 1115).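 Also: probe is biotinylated aNog protein used at 0.15 µg/mL for 1 h at 4 C; z-score combines 667 nm fluorescence of each spot with its signal to noise.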 As to conditions: small-molecule microarray, higher = more signal.
The target of assay [19] is Torsin-1A-interacting protein 1 (Homo sapiens) (UniProt Q5JTV8). Kind of assay: compound microarray binding of lysate hLAP1 – cell lysate, small-molecule microarray, COS7 lysate, 635/667 nm fluorescence, primary screen (AID 1116). Particulars: 635 nm fluorescence, higher = more signal.
Assay [20] addresses Alpha-bungarotoxin (Bungarus multicinctus) (UniProt P60615). The assay can be described thus: compounds binding labelled alpha-BTX control protein – biochemical, small-molecule microarray, Alexa647 label, 635/667 nm fluorescence, artefact control for SMM control protein annotation, profiling panel (AID 1117). As to conditions: alpha-BTX-A647 binding fluorescence, higher = more signal.

Sequence of Torsin-1A-interacting protein 1 (Homo sapiens) (Q5JTV8 whole entry, looked up): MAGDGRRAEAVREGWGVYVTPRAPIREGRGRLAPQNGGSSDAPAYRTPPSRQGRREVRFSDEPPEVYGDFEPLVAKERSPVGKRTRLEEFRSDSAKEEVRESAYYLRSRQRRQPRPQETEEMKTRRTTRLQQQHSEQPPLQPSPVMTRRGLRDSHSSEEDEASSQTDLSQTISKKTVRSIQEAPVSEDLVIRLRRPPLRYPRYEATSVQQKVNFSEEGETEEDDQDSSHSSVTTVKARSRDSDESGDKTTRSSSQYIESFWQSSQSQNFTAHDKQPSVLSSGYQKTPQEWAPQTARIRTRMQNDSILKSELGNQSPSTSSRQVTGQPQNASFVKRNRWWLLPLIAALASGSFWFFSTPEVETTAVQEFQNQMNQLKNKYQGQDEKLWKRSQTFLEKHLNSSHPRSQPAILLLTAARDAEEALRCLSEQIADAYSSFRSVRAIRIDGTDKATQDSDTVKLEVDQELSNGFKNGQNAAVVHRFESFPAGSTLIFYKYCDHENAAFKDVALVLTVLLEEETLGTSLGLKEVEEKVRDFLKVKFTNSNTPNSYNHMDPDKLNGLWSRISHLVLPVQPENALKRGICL
Sequence of Follistatin-related protein 3 (Homo sapiens) (O95633 whole entry, looked up): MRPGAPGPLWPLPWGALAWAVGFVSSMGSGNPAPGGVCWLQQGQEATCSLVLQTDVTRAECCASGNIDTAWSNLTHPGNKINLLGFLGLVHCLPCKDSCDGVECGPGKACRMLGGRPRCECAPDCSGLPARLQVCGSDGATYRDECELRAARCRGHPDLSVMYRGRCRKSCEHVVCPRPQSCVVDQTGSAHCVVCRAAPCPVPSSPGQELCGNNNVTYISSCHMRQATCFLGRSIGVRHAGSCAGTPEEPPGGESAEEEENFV
Sequence of Left-right determination factor 2 (Homo sapiens) (O00292 whole entry, looked up): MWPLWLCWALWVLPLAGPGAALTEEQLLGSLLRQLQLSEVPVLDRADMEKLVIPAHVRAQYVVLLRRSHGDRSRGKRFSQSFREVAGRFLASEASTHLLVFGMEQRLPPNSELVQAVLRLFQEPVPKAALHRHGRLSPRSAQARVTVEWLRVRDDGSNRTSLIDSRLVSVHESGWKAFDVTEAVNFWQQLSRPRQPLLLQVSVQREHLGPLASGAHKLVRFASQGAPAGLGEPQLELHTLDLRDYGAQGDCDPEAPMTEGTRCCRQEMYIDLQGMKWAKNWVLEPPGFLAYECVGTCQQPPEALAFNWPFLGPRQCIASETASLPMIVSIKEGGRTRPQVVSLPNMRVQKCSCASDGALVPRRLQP
Sequence of Epidermal growth factor receptor (Homo sapiens) (P00533 whole entry, looked up): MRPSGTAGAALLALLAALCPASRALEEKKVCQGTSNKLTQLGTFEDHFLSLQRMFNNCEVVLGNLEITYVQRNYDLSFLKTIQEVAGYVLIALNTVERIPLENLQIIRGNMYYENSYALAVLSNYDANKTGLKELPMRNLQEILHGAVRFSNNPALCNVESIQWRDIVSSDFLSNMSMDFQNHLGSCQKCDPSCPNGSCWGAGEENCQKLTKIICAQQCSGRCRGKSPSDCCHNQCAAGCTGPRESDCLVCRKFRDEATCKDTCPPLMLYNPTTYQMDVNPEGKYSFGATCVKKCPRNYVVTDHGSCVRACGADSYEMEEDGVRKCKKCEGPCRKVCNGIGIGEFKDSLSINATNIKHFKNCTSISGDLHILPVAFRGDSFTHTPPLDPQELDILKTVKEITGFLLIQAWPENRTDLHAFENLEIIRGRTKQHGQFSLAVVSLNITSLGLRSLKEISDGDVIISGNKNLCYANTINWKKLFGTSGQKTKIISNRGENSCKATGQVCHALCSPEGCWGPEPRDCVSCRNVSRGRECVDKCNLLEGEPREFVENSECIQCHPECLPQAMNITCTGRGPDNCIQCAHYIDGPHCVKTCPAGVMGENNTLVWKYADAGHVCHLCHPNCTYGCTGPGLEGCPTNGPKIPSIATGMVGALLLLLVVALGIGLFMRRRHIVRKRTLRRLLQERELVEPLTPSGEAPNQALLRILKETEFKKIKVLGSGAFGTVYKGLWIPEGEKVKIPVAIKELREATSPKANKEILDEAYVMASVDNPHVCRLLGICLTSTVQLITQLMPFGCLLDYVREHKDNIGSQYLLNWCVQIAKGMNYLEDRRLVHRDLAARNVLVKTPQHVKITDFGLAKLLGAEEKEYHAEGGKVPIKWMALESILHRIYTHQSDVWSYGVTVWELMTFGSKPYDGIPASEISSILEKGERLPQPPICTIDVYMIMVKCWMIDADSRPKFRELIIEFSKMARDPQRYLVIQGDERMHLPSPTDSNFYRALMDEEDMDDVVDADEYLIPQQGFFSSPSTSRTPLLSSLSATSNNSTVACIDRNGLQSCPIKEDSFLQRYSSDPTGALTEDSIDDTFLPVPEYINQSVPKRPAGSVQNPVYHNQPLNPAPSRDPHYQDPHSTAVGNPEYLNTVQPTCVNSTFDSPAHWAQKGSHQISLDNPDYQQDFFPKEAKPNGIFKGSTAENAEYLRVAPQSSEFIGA
Sequence of Dickkopf-related protein 1 (Homo sapiens) (O94907 whole entry, looked up): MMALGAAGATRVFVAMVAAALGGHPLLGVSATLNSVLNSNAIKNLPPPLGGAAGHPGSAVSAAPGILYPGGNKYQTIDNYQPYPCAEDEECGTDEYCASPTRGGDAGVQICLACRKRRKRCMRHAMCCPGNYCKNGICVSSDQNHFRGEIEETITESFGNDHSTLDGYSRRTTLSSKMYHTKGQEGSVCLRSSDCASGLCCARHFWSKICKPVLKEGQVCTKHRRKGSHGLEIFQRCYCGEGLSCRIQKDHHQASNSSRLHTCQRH
Sequence of Alpha-bungarotoxin (Bungarus multicinctus) (P60615 whole entry, looked up): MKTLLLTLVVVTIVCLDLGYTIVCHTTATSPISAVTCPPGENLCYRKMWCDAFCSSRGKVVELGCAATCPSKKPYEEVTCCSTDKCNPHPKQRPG
Sequence of Fibroblast growth factor 10 (Homo sapiens) (O15520 whole entry, looked up): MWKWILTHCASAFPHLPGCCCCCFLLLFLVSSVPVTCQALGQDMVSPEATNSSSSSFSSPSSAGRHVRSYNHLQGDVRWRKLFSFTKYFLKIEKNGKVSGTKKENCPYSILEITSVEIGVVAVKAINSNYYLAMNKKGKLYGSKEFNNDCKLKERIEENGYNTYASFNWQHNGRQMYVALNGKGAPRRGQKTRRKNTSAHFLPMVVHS

For `C=C(CCCC)/C(=C/C[C@@H](OC(=O)c1ccncc1)c1ccc(OCCO)cc1)c1cc(C(=O)OC)ccc1OC`, the composite z-score was 0.0247 in [1]; 0.0101 in assay [2]; -0.287 in assay [3]; 0.876 in assay [5]; 0.605 in assay [6]; -0.0331 in [7]. Moreover, the composite z-score in assay [8] was 0.937; in [9], 0.135; in [10] it was 0.218; in [11], 1.41; in assay [13], -0.0304; in assay [14], 0.168. Moreover, the composite z-score was -0.959 in assay [15]; -0.166 in assay [16]; -0.138 in assay [17]; -0.144 in assay [18]; 0.883 in assay [19]; 0.311 in assay [20]. The z-score in assay [4] is 0.489 (inactive); in assay [12], -1.91.

In the case of `CCOC(=O)C[C@H]1[C@H](OC(=O)c2ccc(C(=O)c3ccccc3)cc2)[C@@H](NC(=O)c2ccccc2)c2cc(OCCCO)ccc2N1C(=O)Cc1ccc(OC)cc1`, the composite z-score in [1] was -0.0032; in assay [2], 0.234; in assay [3], 0.586; in assay [5] it was 0.131; in assay [6], 0.0916; in assay [7], 0.285. For the same molecule, the composite z-score in [8] was 0.0514; in [9], -0.0269; in assay [10] it was 0.811; in [11] it was 0.525; in [13], 0.366; in assay [14], 0.0941. The composite z-score in assay [15] is -0.222; in [16] it was -0.107; in assay [17], -0.195; in assay [18] it was -0.205; in [19] it was 0.738; in [20] it was 0.178. Moreover, the results for the z-score in [4] and in [12] were 0.0989 (inactive) and -0.283, respectively.

As to `C=C(CC1([C@@H](NP(=O)(c2ccccc2)c2ccccc2)[C@H]2C[C@@H]2CCCC)CC1)c1ccccc1`, the composite z-score in [1] came to 0.339; in assay [2], 0.786; in assay [3], 0.994; in assay [5], 0.0431; in assay [6] it was 0.014; in [7], 0.243. The composite z-score in assay [8] is 0.438; in [9] it was 0.104; in assay [10], 0.705; in assay [11], 1.23; in assay [13] it was -0.0117; in [14] it was 1.19. The composite z-score in assay [15] was determined as 1.15; in [16], 0.186; in assay [17] it was 0.257; in assay [18], 0.0585; in assay [19] it was 1.17; in assay [20] it was 0.598. Also, the results for the z-score in assay [4] and in assay [12] were -2.51 (inactive) and -0.776, respectively.

On to `COCCOC(=O)N1C(=O)[C@@]2(c3cc(C#CCCO)ccc31)[C@H](C(N)=O)[C@H]1C(=O)O[C@H](c3ccccc3)[C@H](c3ccccc3)N1[C@@H]2c1ccc(O)cc1`, for which the composite z-score in assay [1] was 1.22; in assay [2], -0.163; in assay [3], 0.489; in [5], 0.344; in [6], -0.124; in assay [7] it was -0.376. For the same molecule, the composite z-score in assay [8] is -0.131; in [9], 0.0665; in [10] it was 0.275; in assay [11] it was -0.48; in assay [13] it was -0.142; in assay [14], -0.0162. In addition, the composite z-score was 0.461 in assay [15]; -0.0197 in assay [16]; -0.0035 in assay [17]; 0.0107 in [18]; 0.169 in assay [19]; 0.244 in [20]. In addition, the z-score in [4] was 0.477 (inactive); in [12], 0.11.

Regarding `COC(=O)[C@@]1(Cc2ccc(OC)cc2)[C@H]2c3cc(C(=O)N4CCCC4)n(Cc4ccc(C)c(F)c4F)c3C[C@H]2CN1C(=O)c1ccccc1`, the composite z-score in assay [1] was 1.05; in [2] it was 1.09; in assay [3], 1.33; in [5], 0.791; in [6], 1.29; in assay [7], -0.139. In addition, the composite z-score in [8] was 1.18; in [9], -0.602; in assay [10], 0.702; in [11] it was 1.48; in [13], -0.401; in assay [14] it was 2.14. The composite z-score in assay [15] is 1.3; in assay [16], -0.0553; in [17] it was -0.155; in assay [18] it was 1.65; in assay [19] it was 0.113; in assay [20] it was 1.55. Further, the figures for the z-score in [4] and in assay [12] were -0.282 (inactive) and -2.34, respectively.
